In PubChem BioAssay (NCI):
This is part of a sample that, as a whole, favours compounds with a hit. Of some 83,000 tested, about 20% had one in any assay.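 Single-dose data. Exposure time 48 hours. Values below 10 considered active.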 Active and inactive are the calls of the source.

The compounds below were run on HL-60(TB) leukemia (assay: NCI-60 one-dose screen, 48 h (100 = growth as untreated, 0 = no growth, -100 = all killed)). Conditions: 10 µM unless noted.
For `CCSC(SCC)c1ccc(Cl)cc1`, the growth was 116% (inactive).
For `Clc1ccc(CN2COc3c(ccc4cccnc34)C2)cc1Cl`, the growth was -63.5% (active).
In the case of `Cn1cc(-c2csc(-c3cn(C)c4ccc(Br)cc34)n2)c2cnccc21`, the growth is reported as -58.4% (active).
`N=c1c(S(=O)(=O)c2ccccc2)cc2c(=O)n3ccccc3nc2n1CC1CCCO1` (stereo not given) was tested, and the growth was 109% (inactive).
In the case of `O=C(Nc1ccc(Cl)cc1)c1cc2c(cc1O)[nH]c1ccccc12`, the growth is reported as -24.5% (active).
In the case of `CCC/C=C(\C)C(C)(C#N)C(=O)OCC` (stereo not given), the growth is reported as 103% (inactive).
With `O=C(N/N=C/c1ccc2c(c1)OCO2)c1cnn2c1NC(c1ccccc1)C2` (stereo not given) the growth was 56.3% (inactive).
With `CCOC(=O)CC(c1ccccc1)C(C#N)c1ccccc1` (stereo not given) the growth was 99.3% (inactive).
With `CCCOc1ccc2c(c1)CC[C@@H]1[C@@H]2CC[C@@]2(C)[C@H]1CC[C@]2(C)O` the growth was 78.8% (inactive).
`N#Cc1c(N)nn(C(=O)c2ccc(NC(=O)c3ccccn3)cc2)c1-c1ccc(Cl)cc1` was tested, and the growth was 69.1% (inactive).
In the case of `O=C(C1CCCCC1)[C@@H]1[C@]2(C(=O)NC3CCCCC32)[C@@H]2CCCN2[C@@]12C(=O)NC1CCC(Cl)CC12` (stereo not given in full), the growth is reported as -65.9% [100 µM] (active).
`CC(=O)Oc1ccc(C(OC(C)=O)OC(C)=O)cc1` was tested, and the growth was 90.3% (inactive).
`COc1ccccc1Nc1nc(-c2cc3cccc(C(F)(F)F)c3oc2=O)cs1` was tested, and the growth was -5.62% (active).
For `CC(C)(C)n1cc(-c2ccnc(NCCNS(=O)(=O)c3ccccc3)c2)c(-c2cccc(O)c2)n1`, the growth was 45% (inactive).
With `O=c1ccc2nc(C(F)(F)F)nn(-c3ccccc3)c-2c1` the growth was -36.6% (active).
In the case of `N#Cc1c(NC(=O)c2ccccc2I)sc2c1CCCC2`, the growth is reported as 12.6% (inactive).
In the case of `NS(=O)(=O)c1ccc(CCN2C(=O)C3C(C2=O)C2(Cl)C(Cl)=C(Cl)C3(Cl)C2(Cl)Cl)cc1` (stereo not given), the growth is reported as 78.4% (inactive).
With `CC1CC=CCC1C1OCC(C)(C)CO1` (stereo not given) the growth was 91.8% (inactive).
For `COc1cc(Br)c(OC)cc1Br`, the growth was 109% (inactive).
In the case of `COc1ccc2c(c1)c(CC(=O)NCCOCCOCC(=O)Nc1ccc(OC)c(C(N)=O)c1O)c(C)n2C(=O)c1ccc(Cl)cc1`, the growth is reported as 107% (inactive).
With `CN(C)c1ccc2c(c1)OC(N)=C(C#N)C2c1ccc2c(c1)CCO2` (stereo not given) the growth was -1.56% (active).
With `CCCCCC1CCCCN1C(=O)OCCCC` (stereo not given) the growth was 102% (inactive).
For `CNc1nc(NC2CCCC2)nc(Sc2ccc(OC)cc2)n1`, the growth was 2% [100 µM] (active).
In the case of `Cn1/c(=N/NC(N)=S)ccc2ccccc21`, the growth is reported as 106% (inactive).
`COc1ccc(-c2nc(Nc3cc(C)[nH]n3)c3ccccc3n2)cc1` was tested, and the growth was 41.4% (inactive).
`O=C(/C=C/c1ccc2c(c1)OCO2)c1c(O)c2ccccc2oc1=O` was tested, and the growth was 77.8% (inactive).
For `CC(=O)CS(C)(=O)=O`, the growth was 100% (inactive).
With `COc1ccc(/C(=C2\O[C@@H]([C@H]3COC(C)(C)O3)[C@H]3OC(C)(C)O[C@@H]23)c2cc(OC)c(OC)c(OC)c2)cc1O` the growth was 20.7% (inactive).
For `COc1ccc(/C=C2\SC(=S)N(CCCN3CCOCC3)C2=O)c(OC)c1`, the growth was 83.1% (inactive).
With `COc1ccc2nc(NC(=O)c3cc(-c4ccc(F)cc4)n4nc(-c5ccccc5)cc4n3)sc2c1` the growth was 98.7% (inactive).
For `O=S(=O)(O)c1ccc(O)c(C2CCCCC2)c1`, the growth was 131% (inactive).
With `C=CCn1c(SCC(=O)Nc2ccc(C(=O)/C=C/c3cc(OC)c(OC)c(OC)c3)cc2)nnc1-c1cc(-c2ccc(Cl)cc2)nc2ccccc12` the growth was 98.7% (inactive).
With `CCN(CC)CCCC(Nc1c2ccc(Cl)cc2nc2ccc(OC)cc12)c1ccc(F)cc1` (stereo not given) the growth was -37.5% (active).
In the case of `COc1cc(NC(N)=NCC(C)(C)COc2ccc(C(F)(F)F)cc2)cnc1C#N`, the growth is reported as 24.7% (inactive).
`CCN(CC)c1ccc(/C=N/NC(=O)CSc2nc3ccccc3c(=O)n2CCc2ccc(S(N)(=O)=O)cc2)c(O)c1` was tested, and the growth was -18.7% (active).
With `N#Cc1cccc(C2C3=C(COC3=O)N(CCO)c3cc4c(cc32)CCC4)c1` (stereo not given) the growth was -27.2% (active).
With `COc1cc2c(cc1-c1c(C)noc1C)ncc1nc(C3CCOCC3)n(C3CCC(OC(F)F)CC3)c12` (stereo not given) the growth was 7.23% (active).
In the case of `COc1c2ccccc2c(OC)c2[nH]c(=O)ccc12`, the growth is reported as 71.5% (inactive).
In the case of `c1cc(OCCN2CCCCC2)ccc1CNc1ccc2nc(CCC3CCCCC3)[nH]c2c1`, the growth is reported as -31.6% (active).
`Oc1[nH]c2ccc(Cl)cc2c1/C=c1/ccc2c(c1)N=C(c1cccs1)N=2` was tested, and the growth was 98.4% (inactive).
